# Compounds without any hit were thinned out: in the full panel of roughly 83,000, 20% have a hit.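 A percent growth of 40 corresponds to 60% growth inhibition; 0 means no net growth; -100 means all cells died. Active threshold: below 10.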 Values without a mark were called inactive. Calls of active or inactive are those of the source.
# Assays:
# Assay in all cases: NCI-60 one-dose screen, 48 h (100 = growth as untreated, 0 = no growth, -100 = all killed)
# Settings in all cases: 10 µM unless noted
# [1] = test system: HCT-15 colon
# [2] = test system: HT29 colon
# [3] = test system: SNB-75 CNS
# [4] = test system: SNB-19 CNS
# [5] = test system: U251 CNS
# [6] = test system: PC-3 prostate
# [7] = test system: SK-MEL-5 melanoma
# [8] = test system: UACC-62 melanoma
# [9] = test system: LOX IMVI melanoma
# [10] = test system: SK-MEL-28 melanoma
# [11] = test system: SK-MEL-2 melanoma
# [12] = test system: EKVX NSCLC
# [13] = test system: SN12C renal
# [14] = test system: UO-31 renal
# [15] = test system: TK-10 renal
# [16] = test system: ACHN renal
# [17] = test system: CAKI-1 renal
# [18] = test system: A498 renal
# [19] = test system: CCRF-CEM leukemia
# [20] = test system: MOLT-4 leukemia
Structure (SMILES),growth [1],growth [2],growth [3],growth [4],growth [5],growth [6],growth [7],growth [8],growth [9],growth [10],growth [11],growth [12],growth [13],growth [14],growth [15],growth [16],growth [17],growth [18],growth [19],growth [20]
CCCCCCC/C=N/NC(=O)c1ccc(-n2cc(-c3ccccc3)nn2)cc1,73.6%,101%,86.3%,100%,98.3%,74.8%,94.9%,61.9%,59.5%,98.3%,98.9%,90.5%,93.4%,71%,110%,79.1%,75.8%,90.1%,86.3%,85.9%
COc1ccc(C2CC(=O)Oc3c(OC)c4c(c(OC)c32)OCO4)cc1 (stereo not given),87.6%,99.4%,98.6%,107%,99.6%,106%,105%,91.1%,90.3%,95.6%,101%,101%,98%,84.7%,96.4%,103%,96.8%,88.7%,88.9%,96.3%
CCOC(=O)c1c2c(n3ccc(NC(=O)CCN4CCCC4)cc13)C(=O)c1ncccc1C2=O,-78.1% (active),-52.8% (active),-97.5% (active),-55.4% (active),-88.5% (active),-11.7% (active),68.6%,-12.4% (active),-73% (active),96.4%,93.9%,-49.2% (active),-63.5% (active),16.9%,-92.2% (active),13.6%,9.9% (active),46.3%,-36.4% (active),-23% (active)
COC(=O)c1cc(-c2ccc(OC)c(OC)c2)[nH]c1N/N=C/c1c(Cl)cccc1Cl,28.4%,13.7%,4.55% (active),36.1%,30.2%,26.3%,12.7%,38.2%,39.3%,56.4%,53.6%,39.9%,59.1%,52.4%,57.2%,54.4%,6.72% (active),27.6%,19.7%,39.4%
CNC(=O)c1cc(Oc2ccc3nc(NC(=O)c4cc(C(F)(F)F)cc(C(F)(F)F)c4)sc3c2)ccn1,32.1%,31.5%,28.5%,15.5%,14.2%,8.79% (active),-39.9% (active),2.25% (active),27.4%,26.4%,-18.5% (active),23.3%,10.5%,6.1% (active),16.6%,14.9%,11%,-11.4% (active),16.8%,8.03% (active)
Cc1cc(N2CCOCC2)nc(N(CCCNc2ccnc3cc(Cl)ccc23)Cc2ccc3c(c2)OCO3)n1,-31.6% (active),-61% (active),-43.3% (active),40.6%,-47.6% (active),15.9%,-37.2% (active),-18.4% (active),-90.8% (active),-42.6% (active),-18.5% (active),3.49% (active),21%,-32.3% (active),-66% (active),-86.2% (active),35.2%,-31.5% (active),-5.56% (active),-36.2% (active)
COc1cccc(CNc2nnc(C)c(C)n2)c1O,98.9%,105%,100%,93.4%,99.1%,87.2%,91.6%,97.1%,98.8%,109%,106%,104%,96.7%,91.6%,108%,110%,100%,95.3%,101%,109%
Cc1c(Cl)cccc1NC(=O)c1sc2nc3c(cc2c1N)CCCC3,24.1%,8.28% (active),29.6%,32.6%,21%,42.1%,31%,17.3%,39.1%,68.6%,22.1%,52.4%,41.2%,45.8%,62.2%,47.2%,33.9%,-1.63% (active),20.4%,21.6%
C=C1C(=O)O[C@H]2[C@H]1CC/C(COC(=O)NCc1ccc(Cn3c(=O)sn(CCCC)c3=O)cc1)=C\CC[C@@]1(C)O[C@@H]21,24.4%,0.335% (active),82.7%,100%,60.4%,59.9%,96.3%,53.3%,26.8%,55.5%,81.5%,91.1%,49.5%,3.12% (active),14.7%,15.2%,40.6%,100%,-22.4% (active),1.1% (active)
CC(C)CCc1nc2ccc(NCc3ccc(OCCN4CCC(C)CC4)cc3)cc2[nH]1,67.4%,40.3%,90.8%,88.6%,71.6%,61.4%,84.9%,82.5%,59.6%,75.7%,110%,78.5%,69.9%,57.4%,111%,97.3%,64.8%,79.3%,67.3%,62.3%
Cc1cccc(C)c1NC(=O)Nc1ccccc1,25.5%,27.3%,108%,90.8%,77.4%,70.7%,101%,71.6%,69.8%,108%,29%,121%,88.6%,80.7%,96.7%,4.67% (active),54.3%,109%,83.1%,81.7%
CCN1C(=O)N(CC)C2C1NC(=S)N2/N=C/C=C/c1cccs1 (stereo not given),15.5%,5.58% (active),1.94% (active),27%,18.4%,35.2%,23.4%,24.5%,26.7%,49.2%,64.1%,55.1%,30.2%,44.9%,70.3%,42.4%,36.5%,18.4%,12.1%,20.4%
Cc1cc([N+](=O)[O-])ccc1NC(=O)c1ccc2c(c1)nc(-c1ccccc1)n2C1CCCCC1,51.9%,44.5%,80.9%,119%,91.4%,77.4%,62.3%,95%,64%,117%,87.4%,73%,98.6%,62.4%,84.3%,89.6%,70.3%,122%,68.5%,52%
O=c1cc(-c2nccc3c2[nH]c2ccccc23)c2cc(Cl)ccc2o1,24.3%,7.6% (active),39.8%,43.7%,29.6%,30.7%,32.1%,45.5%,50.1%,64.6%,30.2%,62.1%,62.4%,58.1%,85.3%,47.3%,54.6%,31.8%,31.2%,44.3%
COC(=O)c1ccc(-n2cc(CCCOS(=O)(=O)c3ccc(F)cc3)nn2)cc1,98.1%,101%,94.5%,93.9%,96.7%,93.4%,103%,92.5%,98.4%,101%,101%,101%,100%,88.2%,102%,101%,90.6%,84.4%,96.8%,95.7%
O=c1ccc2nc(-c3ccccc3)nn(-c3ccccn3)c-2c1,33.9%,-46.5% (active),106%,102%,94.4%,83.5%,76.6%,93.4%,49.6%,87.2%,96.8%,109%,93.1%,20.5%,-83.4% (active),-91.9% (active),77.4%,88.2%,1.08% (active),-10.6% (active)

# Source: PubChem BioAssay (NCI)
